The text below walks through data of ChEMBL document CHEMBL3988442, “University of Dundee, Small-Polar-MMV Screening Library” (2021).

Common to all, as to parameters: scale not given: direction of the effect not stated beside the values
For experiment [1], the target named is Protein translocase subunit SecA (Escherichia coli (strain K12)) (UniProt P10408). Description: Assay to Identify E. coli SecA ATPase Inhibitors. The format is functional. The conditions noted are these: 30 µM.
Experiment [2] has as its target T1, Ubiquitin-activating enzyme e1, putative (Leishmania donovani (strain BPK282A1)) (UniProt E9BSI1).
T1 sequence (whole entry): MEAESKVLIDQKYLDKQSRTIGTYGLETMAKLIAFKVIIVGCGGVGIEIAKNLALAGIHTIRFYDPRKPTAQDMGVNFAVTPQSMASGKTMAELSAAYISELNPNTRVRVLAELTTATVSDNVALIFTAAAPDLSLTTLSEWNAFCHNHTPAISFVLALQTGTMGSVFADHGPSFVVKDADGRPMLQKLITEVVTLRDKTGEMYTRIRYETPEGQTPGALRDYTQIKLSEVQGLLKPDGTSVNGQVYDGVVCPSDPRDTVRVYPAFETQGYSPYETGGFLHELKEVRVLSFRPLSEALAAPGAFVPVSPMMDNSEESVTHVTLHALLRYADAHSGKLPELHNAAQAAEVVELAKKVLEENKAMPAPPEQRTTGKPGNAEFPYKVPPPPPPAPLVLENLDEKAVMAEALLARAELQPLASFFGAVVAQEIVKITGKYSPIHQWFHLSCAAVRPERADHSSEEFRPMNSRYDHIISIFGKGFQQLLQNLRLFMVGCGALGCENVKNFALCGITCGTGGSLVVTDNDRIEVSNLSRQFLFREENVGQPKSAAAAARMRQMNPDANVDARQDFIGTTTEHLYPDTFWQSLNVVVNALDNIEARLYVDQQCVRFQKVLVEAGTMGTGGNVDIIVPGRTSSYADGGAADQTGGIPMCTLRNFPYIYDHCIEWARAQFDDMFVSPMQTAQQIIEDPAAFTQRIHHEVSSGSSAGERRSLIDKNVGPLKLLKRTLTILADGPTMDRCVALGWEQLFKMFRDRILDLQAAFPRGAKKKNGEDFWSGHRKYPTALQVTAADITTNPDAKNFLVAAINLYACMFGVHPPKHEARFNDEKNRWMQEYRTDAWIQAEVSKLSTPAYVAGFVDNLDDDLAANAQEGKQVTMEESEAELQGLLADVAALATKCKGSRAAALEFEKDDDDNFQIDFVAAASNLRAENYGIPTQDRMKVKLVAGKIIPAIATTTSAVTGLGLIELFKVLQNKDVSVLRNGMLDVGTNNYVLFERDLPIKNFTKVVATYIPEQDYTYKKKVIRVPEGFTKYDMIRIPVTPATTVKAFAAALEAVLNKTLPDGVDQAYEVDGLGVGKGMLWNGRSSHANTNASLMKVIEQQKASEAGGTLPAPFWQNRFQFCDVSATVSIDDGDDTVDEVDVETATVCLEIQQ
In words: Leishmania donovani Ubiquitin Activating Enzyme (LdE1). Format: functional. The conditions noted are these: 30 µM.

For experiment [3], the target named is AMP-activated protein kinase, AMPK (Homo sapiens) (UniProt P54646+O43741+P54619+Q9UGJ0+Q9Y478+Q13131+Q9UGI9). Description: AMP-dependent Kinase enzyme assay. An in vitro enzyme assay that detects ADP turnover that is directly proportional to AMPK activity. This uses naive AMPK that is activated during the assay with MK-8722. Format: functional. The conditions noted are these: 30 µM.

For experiment [4], the target named is Sialic acid-binding Ig-like lectin 9 (Homo sapiens) (UniProt Q9Y336). In words: Hs-Siglec9 ALPHAscreen SOP 20170721. The settings on record: 10 µM.
Sialic acid-binding Ig-like lectin 9 (Homo sapiens), sequence (Q9Y336 whole entry): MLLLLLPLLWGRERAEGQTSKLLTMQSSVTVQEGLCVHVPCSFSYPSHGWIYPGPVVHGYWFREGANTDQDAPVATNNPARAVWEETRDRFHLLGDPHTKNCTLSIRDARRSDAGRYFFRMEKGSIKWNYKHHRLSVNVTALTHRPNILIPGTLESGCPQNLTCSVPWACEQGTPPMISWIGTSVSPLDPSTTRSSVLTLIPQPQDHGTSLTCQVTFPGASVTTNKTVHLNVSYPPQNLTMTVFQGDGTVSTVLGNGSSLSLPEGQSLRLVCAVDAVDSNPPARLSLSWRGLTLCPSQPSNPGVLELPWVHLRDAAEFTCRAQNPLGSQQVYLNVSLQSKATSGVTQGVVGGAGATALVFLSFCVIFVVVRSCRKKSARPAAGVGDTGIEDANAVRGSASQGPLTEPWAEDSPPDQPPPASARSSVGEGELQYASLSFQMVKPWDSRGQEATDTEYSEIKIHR
For a further experiment, the system named is Trypanosoma cruzi. In words: Trypanosoma cruzi phosphomannomutase and mannose-1-phosphate guanylyltransferase assay. Format: functional. The settings on record: 10 µM.
The target in experiment [5] is T2, Arginase-2, mitochondrial (Homo sapiens) (UniProt P78540).
T2 sequence (whole entry): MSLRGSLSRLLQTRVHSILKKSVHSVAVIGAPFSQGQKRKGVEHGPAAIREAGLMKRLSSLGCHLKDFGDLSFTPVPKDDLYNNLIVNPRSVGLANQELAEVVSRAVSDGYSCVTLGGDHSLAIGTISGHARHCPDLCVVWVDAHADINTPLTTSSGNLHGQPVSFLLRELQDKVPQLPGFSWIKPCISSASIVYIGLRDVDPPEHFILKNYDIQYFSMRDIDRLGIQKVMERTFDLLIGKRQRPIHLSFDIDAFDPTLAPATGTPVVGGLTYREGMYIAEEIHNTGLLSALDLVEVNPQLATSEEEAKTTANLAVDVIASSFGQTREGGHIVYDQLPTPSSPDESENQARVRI
Description: in vitro enzyme assay to detect the production of urea directly proportional to the activity of Arginase II. Note: in the data most compounds retested in dose-response had high values. The format is functional. The settings on record: 33.3 µM.

The target of experiment [6] is T3, Proteasome subunit beta (Trypanosoma cruzi) (UniProt O96673).
T3 sequence (whole entry): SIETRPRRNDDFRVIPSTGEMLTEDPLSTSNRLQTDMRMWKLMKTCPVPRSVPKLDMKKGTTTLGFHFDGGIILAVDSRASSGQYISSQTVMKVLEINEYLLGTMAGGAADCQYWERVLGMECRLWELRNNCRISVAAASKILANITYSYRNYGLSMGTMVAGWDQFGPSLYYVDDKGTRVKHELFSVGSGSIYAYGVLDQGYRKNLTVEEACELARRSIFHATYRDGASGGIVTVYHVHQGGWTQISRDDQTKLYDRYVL
In words: Trypanosoma cruzi proteasome chymotrypsin-like activity (TcProtChymo) assay. Note: in the data most compounds retested in dose-response had high values. Format: functional. The settings on record: 9.37 µM.

The species named for a further experiment is Homo sapiens. In words: To identify inhibition of the IFN signalling (Jak-Stat) pathway via expression of an eGFP reporter gene under the control of an IFN-stimulated response element (ISRE) containing MxA promoter. Format: functional. The settings on record: 30 µM.
Experiment [7] deals with T4, Tyrosyl-tRNA synthetase, putative (Trypanosoma cruzi (strain CL Brener)) (UniProt Q4DSP6).
T4 sequence (whole entry): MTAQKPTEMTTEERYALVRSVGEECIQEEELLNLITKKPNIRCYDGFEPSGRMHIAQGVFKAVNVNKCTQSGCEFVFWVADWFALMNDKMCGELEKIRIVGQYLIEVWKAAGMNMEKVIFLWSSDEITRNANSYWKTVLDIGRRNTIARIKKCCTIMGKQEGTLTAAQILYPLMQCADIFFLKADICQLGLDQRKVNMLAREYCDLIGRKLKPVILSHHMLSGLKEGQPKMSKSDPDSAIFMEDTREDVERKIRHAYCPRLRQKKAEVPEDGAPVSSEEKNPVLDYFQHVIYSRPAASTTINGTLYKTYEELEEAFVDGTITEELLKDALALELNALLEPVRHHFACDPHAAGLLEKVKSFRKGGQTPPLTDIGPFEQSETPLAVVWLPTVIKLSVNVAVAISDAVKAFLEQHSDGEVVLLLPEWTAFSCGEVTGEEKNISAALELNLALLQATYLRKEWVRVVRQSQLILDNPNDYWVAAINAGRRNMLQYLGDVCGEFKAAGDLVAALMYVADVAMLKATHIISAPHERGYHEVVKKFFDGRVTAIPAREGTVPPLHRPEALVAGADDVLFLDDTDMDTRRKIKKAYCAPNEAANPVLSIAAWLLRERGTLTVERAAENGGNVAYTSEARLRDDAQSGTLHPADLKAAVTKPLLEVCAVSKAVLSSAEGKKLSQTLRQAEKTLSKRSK
In words: Trypanosoma cruzi tyrosyl tRNA synthetase (TcYRS) _High Tyrosine SOP. Note: in the data most compounds retested in dose-response had high values. The settings on record: 30 µM. The format is functional.

For experiment [8], the target named is T4, Tyrosyl-tRNA synthetase, putative (Trypanosoma cruzi (strain CL Brener)). Description: Trypanosoma cruzi tyrosyl tRNA synthetase (TcYRS) SOP. Format: functional. The settings on record: 30 µM.
Experiment [9] concerns the target Chromo domain-containing protein 1 (Saccharomyces cerevisiae (strain ATCC 204508 / S288c) (Baker's yeast)) (UniProt P32657). In words: ScCHD-1 Enzyme Inhibition Assay. Note: in the data most compounds retested in dose-response had high values. The format is functional. The settings on record: 30 µM.

The structures appear in SMILES notation. For some assays here: Measured potencies and affinities stand elsewhere.

Chromo domain-containing protein 1 (Saccharomyces cerevisiae (strain ATCC 204508 / S288c) (Baker's yeast)), sequence (P32657 whole entry, the tested form may be a part): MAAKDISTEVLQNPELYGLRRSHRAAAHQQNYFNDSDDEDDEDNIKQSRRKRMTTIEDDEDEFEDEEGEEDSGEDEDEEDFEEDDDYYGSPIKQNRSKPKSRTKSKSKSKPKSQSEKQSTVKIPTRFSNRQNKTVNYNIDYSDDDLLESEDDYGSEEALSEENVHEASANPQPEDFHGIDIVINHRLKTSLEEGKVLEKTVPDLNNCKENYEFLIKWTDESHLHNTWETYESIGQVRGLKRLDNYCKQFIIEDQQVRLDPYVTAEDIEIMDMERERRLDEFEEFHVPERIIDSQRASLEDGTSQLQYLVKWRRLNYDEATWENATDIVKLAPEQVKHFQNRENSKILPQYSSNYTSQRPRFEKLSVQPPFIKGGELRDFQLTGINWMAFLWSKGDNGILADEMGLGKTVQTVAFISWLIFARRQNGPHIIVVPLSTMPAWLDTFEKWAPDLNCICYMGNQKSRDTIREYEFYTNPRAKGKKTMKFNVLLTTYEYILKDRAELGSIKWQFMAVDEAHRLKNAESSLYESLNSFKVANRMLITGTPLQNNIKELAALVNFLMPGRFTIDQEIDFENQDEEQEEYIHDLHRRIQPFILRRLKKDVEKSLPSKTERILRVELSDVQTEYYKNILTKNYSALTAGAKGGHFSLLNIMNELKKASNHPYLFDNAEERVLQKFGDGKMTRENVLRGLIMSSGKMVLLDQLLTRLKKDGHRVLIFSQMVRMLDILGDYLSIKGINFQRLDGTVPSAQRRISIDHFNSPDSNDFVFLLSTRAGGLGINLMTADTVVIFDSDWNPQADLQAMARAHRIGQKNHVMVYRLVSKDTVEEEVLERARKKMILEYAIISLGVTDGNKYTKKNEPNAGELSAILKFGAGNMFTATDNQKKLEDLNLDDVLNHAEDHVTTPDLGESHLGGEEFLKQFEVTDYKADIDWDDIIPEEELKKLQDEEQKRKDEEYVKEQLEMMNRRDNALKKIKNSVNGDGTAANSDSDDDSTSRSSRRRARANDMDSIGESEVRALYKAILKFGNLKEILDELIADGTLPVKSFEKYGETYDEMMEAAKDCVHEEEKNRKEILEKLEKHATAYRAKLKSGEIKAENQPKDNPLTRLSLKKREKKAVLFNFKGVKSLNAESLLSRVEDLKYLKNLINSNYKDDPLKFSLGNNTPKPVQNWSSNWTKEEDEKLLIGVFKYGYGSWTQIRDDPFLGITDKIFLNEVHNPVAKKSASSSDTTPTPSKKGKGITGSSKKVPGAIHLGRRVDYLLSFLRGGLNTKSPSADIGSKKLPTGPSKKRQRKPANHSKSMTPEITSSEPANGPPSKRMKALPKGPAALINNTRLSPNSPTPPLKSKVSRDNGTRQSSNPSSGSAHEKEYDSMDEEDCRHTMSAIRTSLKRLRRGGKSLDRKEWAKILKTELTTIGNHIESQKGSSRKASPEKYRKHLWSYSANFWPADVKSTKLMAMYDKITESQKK
Protein translocase subunit SecA (Escherichia coli (strain K12)), sequence (P10408 whole entry): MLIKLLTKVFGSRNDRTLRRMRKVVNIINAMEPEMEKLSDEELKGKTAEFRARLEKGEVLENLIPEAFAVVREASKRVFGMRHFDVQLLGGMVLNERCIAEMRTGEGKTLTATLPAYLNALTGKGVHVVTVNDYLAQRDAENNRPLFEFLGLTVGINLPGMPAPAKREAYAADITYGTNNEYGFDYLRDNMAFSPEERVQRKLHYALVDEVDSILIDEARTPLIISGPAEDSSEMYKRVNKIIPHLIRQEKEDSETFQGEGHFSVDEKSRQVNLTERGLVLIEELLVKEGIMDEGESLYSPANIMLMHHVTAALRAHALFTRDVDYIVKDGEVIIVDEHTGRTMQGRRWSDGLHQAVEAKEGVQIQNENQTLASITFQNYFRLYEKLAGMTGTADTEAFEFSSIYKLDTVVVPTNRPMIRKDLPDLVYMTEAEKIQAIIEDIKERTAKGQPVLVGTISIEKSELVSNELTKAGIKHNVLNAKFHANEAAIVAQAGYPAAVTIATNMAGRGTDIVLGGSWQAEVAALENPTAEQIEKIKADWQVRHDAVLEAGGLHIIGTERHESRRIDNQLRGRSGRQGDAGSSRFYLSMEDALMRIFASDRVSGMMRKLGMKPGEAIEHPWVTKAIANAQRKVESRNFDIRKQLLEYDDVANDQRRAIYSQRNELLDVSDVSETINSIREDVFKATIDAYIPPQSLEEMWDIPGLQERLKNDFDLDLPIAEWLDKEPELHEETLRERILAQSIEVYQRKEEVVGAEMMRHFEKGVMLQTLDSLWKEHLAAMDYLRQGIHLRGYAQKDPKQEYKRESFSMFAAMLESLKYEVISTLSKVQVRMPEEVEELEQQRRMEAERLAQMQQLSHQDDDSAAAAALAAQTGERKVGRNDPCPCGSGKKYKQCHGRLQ

As for `O=C(NC1CC1)[C@H]1C[C@H]2OCC[C@H]2N(CC2CCOCC2)C1`, the Percent Effect is -7.27% in [1]; 0% in experiment [2]; 1.56% in experiment [3]; 2.95% in experiment [4]; -3.28% with Trypanosoma cruzi; -51.1% in [5]. The Percent Effect was 7.18% in [6]; 3.71% in the experiment filed under Homo sapiens; 5.21% in [7]; -2.5% in experiment [8]; 319% in [9].
Turning to `Cc1c(C)n(-c2ccccn2)c2nc3c(c(N)c12)CCCC3`, the Percent Effect is -1.37% in experiment [1]; -14.7% in [2]; 7.92% in [3]; 7.22% in experiment [4]; -3.34% in the experiment on Trypanosoma cruzi; -10% in experiment [5]. The Percent Effect in [6] was 25.1%; in the experiment listed under Homo sapiens, 5.7%; in experiment [7] it was 1.06%; in [8], -51.3%; in experiment [9], -7.7%.
Turning to `CC1c2ncc(COc3cccnc3)n2CCN1C(=O)Cc1ccco1` (stereo not given), the Percent Effect is -6.11% in experiment [1]; 6.67% in [2]; 2.02% in experiment [3]; 6.28% in experiment [4]; -2.36% with Trypanosoma cruzi; -3.7% in [5]. Besides, the Percent Effect was 6.84% in [6]; -8.23% in the experiment listed under Homo sapiens; 2.12% in [7]; 7.69% in experiment [8]; 0.38% in experiment [9].
Regarding `c1csc(-c2nc(CNC3CCc4ncnn4C3)co2)c1` (stereo not given), the Percent Effect was -3.96% in [1]; 7.79% in [2]; -1.01% in [3]; 1.84% in [4]; -5.24% in the experiment with Trypanosoma cruzi; 2.13% in experiment [5]. Besides, the Percent Effect in [6] is 4.22%; in the experiment filed under Homo sapiens it was 20.4%; in experiment [7], 2.91%; in [8], 9.76%; in experiment [9], -4.74%.
`CC(=O)Nc1cccc(C(=O)Nc2cnc3n2CCCC3)c1`: the Percent Effect in experiment [1] was -3.85%; in experiment [2] it was 4.17%; in experiment [3] it was -0.344%; in experiment [4], 0.164%; with Trypanosoma cruzi, -1.46%; in experiment [5], 3.53%. The Percent Effect in experiment [6] is 6.14%; in the experiment filed under Homo sapiens, 17.5%; in [7], 4.21%; in experiment [8], 5.13%; in experiment [9], -3.23%.
As for `COc1ccc(C(=O)N2CCC(Nc3cccnn3)CC2)c(OC)c1`, the Percent Effect in experiment [1] was 1.87%; in [2], -3.8%; in experiment [3], 3.46%; in [4], 2.44%; in the experiment with Trypanosoma cruzi it was -4.41%; in experiment [5], 5.38%. The Percent Effect in experiment [6] was 0.858%; in the experiment filed under Homo sapiens it was 0.418%; in experiment [7], -1.04%; in experiment [8] it was 2.53%; in [9], -16%.
As to `CC(=O)c1c(F)cccc1N1CCC(CS(N)(=O)=O)CC1`, the Percent Effect was -2% in experiment [1]; -2.74% in experiment [2]; 4.36% in [3]; -0.254% in [4]; 0.595% with Trypanosoma cruzi; -2% in [5]. Moreover, the Percent Effect in [6] was 10.4%; in the experiment listed under Homo sapiens it was 3.02%; in experiment [7] it was 4.17%; in experiment [8], 3.7%; in [9], -2.94%.
With `Cc1nc(CC(=O)N2CCCN(c3ccc(C#N)cc3)CC2)cs1`, the Percent Effect in experiment [1] was -2.43%; in experiment [2] it was 0%; in experiment [3], 5.74%; in experiment [4] it was -0.961%; in the experiment with Trypanosoma cruzi, -5.55%; in [5], -4.73%. Further, the Percent Effect in [6] is 14.5%; in the experiment listed under Homo sapiens, 2.28%; in experiment [7], 2.13%; in experiment [8] it was 5.2%; in experiment [9] it was -1.52%.
In the case of `Cc1ccoc1C(=O)NC1CCN(Cc2csc3c(F)cccc23)CC1`, the Percent Effect was -4.82% in experiment [1]; -1.27% in [2]; -4.47% in experiment [3]; -1.87% in experiment [4]; -0.308% in the experiment with Trypanosoma cruzi; -3.66% in experiment [5]. In addition, the Percent Effect in experiment [6] is 9.61%; in the experiment filed under Homo sapiens, 17.2%; in [7], 6.25%; in experiment [8], 10.1%; in [9] it was -13.8%.
Take `c1cnc(-c2nc(CN3CCCC(Cn4cncn4)C3)cs2)nc1` (stereo not given): the Percent Effect in experiment [1] is -3.67%; in experiment [2], 8.11%; in experiment [3], -6.35%; in [4], 6.78%; in the experiment on Trypanosoma cruzi, -4.81%; in experiment [5] it was -0.802%. Moreover, the Percent Effect is 11% in experiment [6]; 10.9% in the experiment filed under Homo sapiens; 6.4% in experiment [7]; 6.17% in [8]; -4.11% in [9].
